# Assay results reported in PubChem BioAssay AID504910 (Southern Research Specialized Biocontainment Screening …, 2011).
# Measured potencies and affinities stand elsewhere. Activity calls are given as the source filed them. No rule for the calls is given here.
# Experiment: HepG2 cell cytotoxicity, cytotoxicity control, set 4 (AID 504910)
# Conditions: series mostly up to 50 µM; viability: at the top concentration
row,Compound,viability
1,CCSc1nc2ccccc2c(=O)[nH]1,96.7% (inactive)
2,O=c1[nH]c(SCc2ccccc2Cl)nc2c1CCCC2,92.6% (inactive)
3,O=C(CSc1ncccn1)NC1CCCCC1,100% (inactive)
4,CC(C)CCNC(=O)CSc1nc2ccccc2c(=O)[nH]1,95.6% (inactive)
5,COc1cccc(NC(=O)CSc2nc3ccccc3c(=O)[nH]2)c1,96.4% (inactive)
6,CO[C@H]1/C=C/O[C@@]2(C)Oc3c(C)c(O)c4c(O)c(c(C=NN5CCN(C)CC5)c(O)c4c3C2=O)NC(=O)/C(C)=C\C=C\[C@H](C)[C@H](O)[C@@H](C)[C@@H](O)[C@@H](C)[C@H](OC(C)=O)[C@@H]1C,87% (inactive)
7,CCOC1OC(=O)C(Cl)=C1Nc1ccccc1C (stereo not given),96.8% (inactive)
8,Cc1nc(SCC(N)=O)[nH]c(=O)c1C,97.4% (inactive)
9,CCSc1nc(C)c(C)c(=O)[nH]1,96.9% (inactive)
10,NNC(=O)c1ccncc1,92.1% (inactive)
11,NC(=O)CSc1nc2ccccc2c(=O)[nH]1,98% (inactive)
12,CCC(Sc1nc2ccccc2c(=O)[nH]1)C(=O)NC1CCCCC1 (stereo not given),100% (inactive)
13,Cc1nc(SCC(=O)NC2CCCC2)[nH]c(=O)c1C,97% (inactive)
14,CN(C(=O)CSc1nc2ccccc2c(=O)[nH]1)C1CCCCC1,96.2% (inactive)
15,CC(Sc1nc2ccccc2c(=O)[nH]1)C(=O)NC1CCCCC1 (stereo not given),86.3% (inactive)
16,Cc1cnc(SCC(=O)NC2CCCCC2)[nH]c1=O,97.8% (inactive)
17,Cc1c[nH]c(=S)[nH]c1=O,96.7% (inactive)
18,Cc1cc(Br)ccc1NC(=O)c1cnc(N2CCN(c3ccccn3)CC2)c2ccccc12,81.3% (inactive)
19,Cc1cc(=O)[nH]c(SCC(=O)NC2CCCCC2)n1,96.6% (inactive)
20,CNC(=O)CSc1nc2ccccc2c(=O)[nH]1,95.1% (inactive)
